From PubChem BioAssay
A selection: hits, their analogues and other compounds. The true share with any hit is near 5.7%.
L3MBTL1 inh – qHTS Assay for the Inhibitors of L3MBTL1. Potency, µM (highest dose often 57.1 µM), most hits filed as inhibitors. Lethal(3)malignant brain tumor-like protein 1 (Homo sapiens), Q9Y468. actives 0.66% (n = 230,000). AlphaScreen L3MBTL1–H3K9me1 peptide binding; note: nearly all actives have a fitted effect of over 60% in size
Target sequence (Q9Y468 whole entry, looked up): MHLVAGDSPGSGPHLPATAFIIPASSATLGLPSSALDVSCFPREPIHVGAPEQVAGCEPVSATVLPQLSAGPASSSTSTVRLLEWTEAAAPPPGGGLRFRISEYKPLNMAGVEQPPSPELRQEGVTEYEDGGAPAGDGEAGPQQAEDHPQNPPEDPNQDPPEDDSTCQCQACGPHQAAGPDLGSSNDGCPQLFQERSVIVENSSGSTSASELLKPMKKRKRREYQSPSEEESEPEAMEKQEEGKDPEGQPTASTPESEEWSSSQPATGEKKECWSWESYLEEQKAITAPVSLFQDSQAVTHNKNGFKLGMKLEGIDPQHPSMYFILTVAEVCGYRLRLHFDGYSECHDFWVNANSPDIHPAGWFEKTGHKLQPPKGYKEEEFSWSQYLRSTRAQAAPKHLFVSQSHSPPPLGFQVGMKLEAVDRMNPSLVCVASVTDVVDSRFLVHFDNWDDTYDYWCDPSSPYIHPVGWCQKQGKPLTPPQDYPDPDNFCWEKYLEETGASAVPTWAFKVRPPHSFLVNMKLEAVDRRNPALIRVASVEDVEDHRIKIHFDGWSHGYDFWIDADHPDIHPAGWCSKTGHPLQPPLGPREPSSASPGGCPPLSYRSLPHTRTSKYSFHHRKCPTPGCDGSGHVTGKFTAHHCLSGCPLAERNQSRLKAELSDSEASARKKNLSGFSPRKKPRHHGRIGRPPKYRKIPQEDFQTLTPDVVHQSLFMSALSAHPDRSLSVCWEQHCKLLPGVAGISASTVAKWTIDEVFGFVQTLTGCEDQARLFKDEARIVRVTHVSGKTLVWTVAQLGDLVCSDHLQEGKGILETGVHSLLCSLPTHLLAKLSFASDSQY
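L3MBTL1 50 nM + b-AHA-H3(1-15)K9me1 75 nM, 30 min RT; compound added, 30 min RT; streptavidin donor/Ni-chelate acceptor beads 10 ug/mL each final, 30 min RT dark; AlphaScreen read.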
KDM4E inh – qHTS Assay for Inhibitors of Human Jumonji Domain Containing 2E (JMJD2E); Potency, µM (titrated, usually from 57.1 µM), actives largely listed as inhibitors; Lysine-specific demethylase 4E (Homo sapiens), B2RXH2; actives 1.6% (n = 230,000); AID 2147, 2009; JMJD2E catalytic domain, FDH-coupled NADH fluorescence (FDH is formaldehyde dehydrogenase); active = well fitted inhibition curve with a large enough effect, not every such curve was filed as active; inconclusive = small, poorly fitted or top-dose-only effect, or another doubt; inactive = no such curve, though single readings can be large or run the other way; note: nearly all actives have a fitted effect of over 50% in size
JMJD2A Tudor – qHTS Assay for Inhibitors of JMJD2A-Tudor Domain; AlphaScreen JMJD2A-Tudor / H3K4me3 peptide binding; Potency, µM (top dose mostly 114 µM), most hits filed as inhibitors; actives 4.4% (n = 390,000); note: nearly all actives have a fitted effect of over 50% in size
HP1b chromo inh – HTS for Inhibitors of HP1-beta Chromodomain Interactions with Methylated Histone Tails. AlphaScreen HP1-beta / biotin-H3K9me3 peptide binding. Potency, µM (titrated, usually from 114 µM), hits mostly inhibitors. AID 540317, 2011. Chromobox protein homolog 1 (Homo sapiens), P83916. actives 0.56% (n = 390,000); note: nearly all actives have a fitted effect of over 70% in size
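AlphaScreen: HP1-beta (50 nM) preformed 30 min with biotin-H3(1-18)K9me3 peptide (50 nM) in PBS pH 7.4, 0.01% Tween-20. Compound added for 30 min at RT, then streptavidin donor/nickel chelate acceptor beads (10 ug/mL) for 30 min.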
PI5P4Ka inh – qHTS for Inhibitors of phosphatidylinositol 5-phosphate 4-kinase (PI5P4K) | Phosphatidylinositol 5-phosphate 4-kinase type-2 alpha (Homo sapiens), P48426 | PI5P4Kalpha enzyme, ADP-Glo luminescence, 60 min; stronger effect = lower value | max response, % | actives 1.2% (n = 330,000) | AID 652105, 2013; active = max response of -50% or lower; inconclusive = between -30% and -50%; inactive = -30% or higher; note: value at the top dose of about 77 µM
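ADP-Glo luminescence end-point read after a 60 min room-temperature kinase reaction of PI5P4Kalpha plus substrate, initiated with ATP at 5 microM final. Buffer: 0.038 M HEPES pH 7.4, EGTA, 0.1% CHAPS, 5% DMSO.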
BAZ2B inh – qHTS Assay for Inhibitors of BAZ2B; Potency, µM (highest dose often 114 µM), usual class: inhibitors; AlphaScreen BAZ2B-H3K14Ac peptide displacement; actives 4.4% (n = 360,000); note: nearly all actives have a fitted effect of over 60% in size
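Inhibition is scored as reduced AlphaScreen emission. The BAZ2B/b-H3(5-23)K14Ac complex (50 nM each) in PBS pH 7.4, 0.01% Tween-20 meets compound (up to 110 uM) for 30 min at RT before bead addition.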
Each line names hits and unclear results; the compound was inactive in the other large screens. Unless noted, calls come from the whole dose curve; as a rule, active = well fitted inhibition curve with a large enough effect; inconclusive = small, poorly fitted or top-dose-only effect; inactive = no such curve, though single readings can be large or run the other way.

Cc1ccc(Sc2ncccc2C(=O)NCc2cc([N+](=O)[O-])ccc2O)c(C)c1	BAZ2B inh 35µM (no result: L3MBTL1 inh, KDM4E inh)
O=S(=O)(c1ccccc1)c1nnn2c1nc(N1CCN(c3ccccc3)CC1)c1cc(Cl)ccc12	none (no result: L3MBTL1 inh, KDM4E inh, PI5P4Ka inh)
Cc1ccc2c(c1)nnn2C1CCN(S(=O)(=O)c2ccc(C(=O)N3C(C)CCCC3C)cc2)CC1 (stereo unspecified)	JMJD2A Tudor 50µM, BAZ2B inh inconclusive
CCOC(=O)c1c(NC(=O)C2c3ccccc3Oc3ccccc32)sc(C)c1CC	none (no result: L3MBTL1 inh, KDM4E inh, PI5P4Ka inh)
O=C(COC(=O)c1ccc(O)cc1O)N=c1sccn1Cc1ccccc1Cl	none (no result: KDM4E inh)
O=C(CCNS(=O)(=O)c1ccc2c(c1)CCCC(=O)N2)NCc1ccccc1Cl	none (no result: L3MBTL1 inh, KDM4E inh, PI5P4Ka inh)
COc1ccc(/C(C)=C2/SC(=S)N(CCC(=O)O)C2=O)cc1	JMJD2A Tudor inconclusive, BAZ2B inh inconclusive (no result: L3MBTL1 inh, PI5P4Ka inh)
COc1ccc(CCn2c3c(c(=O)[nH]c2=O)C(NC(=O)c2ccccc2F)(C(F)(F)F)C(=O)N3)cc1OC (stereo unspecified)	none (no result: L3MBTL1 inh, KDM4E inh, PI5P4Ka inh)
COc1ccc(N2CCN(C(c3cccs3)c3nnnn3C3CCCC3)CC2)cc1 (stereo unspecified)	JMJD2A Tudor inconclusive, BAZ2B inh inconclusive (no result: L3MBTL1 inh, PI5P4Ka inh)
Cc1c(C)n(CCc2ccccc2)c2ncnc(NCCCN(C)C)c12	JMJD2A Tudor inconclusive, HP1b chromo inh inconclusive, BAZ2B inh 45µM (no result: L3MBTL1 inh, KDM4E inh)
Cc1cc(C)n(/N=C/c2cc([N+](=O)[O-])ccc2O)c(=O)c1	JMJD2A Tudor inconclusive, BAZ2B inh 50.1µM
N#CCC(=O)Nc1ccc(C(=O)OCC(=O)c2ccc3c(c2)OCCO3)cc1	JMJD2A Tudor 18µM, PI5P4Ka inh -74
CC(C)(C)NC(=S)Nc1ccc(Br)cc1	none
COc1ccc(CCNC(=O)Cn2nnc(-c3ccc(C(F)(F)F)cc3)n2)cc1OC	none (no result: L3MBTL1 inh, KDM4E inh, PI5P4Ka inh)
CC1CCN(CCOc2ccc(Cl)c(Cl)c2)CC1	KDM4E inh inconclusive, JMJD2A Tudor 10µM, HP1b chromo inh inconclusive
Cc1ccc(/C=N/Nc2cc(C)nc(NCc3ccccc3)n2)cc1	JMJD2A Tudor inconclusive, BAZ2B inh inconclusive
Cc1ccc(S(=O)(=O)N(C)CC(=O)N(C)CCOc2ccccc2)cc1	none (no result: L3MBTL1 inh, KDM4E inh, JMJD2A Tudor, HP1b chromo inh, BAZ2B inh)
Oc1ccccc1C1NN=C(c2ccccc2)S1 (stereo unspecified)	BAZ2B inh 18µM (no result: KDM4E inh)
CN(C(=S)NC(=O)C12CC3CC(CC(C3)C1)C2)c1ccc(O)cc1	JMJD2A Tudor 50µM, HP1b chromo inh 10µM (no result: KDM4E inh, BAZ2B inh)
Cc1ccc(-c2csc(N3CCC[C@@H]3C(=O)NCCn3c(-c4ccncc4)nc4ccccc43)n2)cc1	JMJD2A Tudor inconclusive, BAZ2B inh 45µM (no result: KDM4E inh)
c1ccc2c(c1)OCC(CNCC1COc3ccccc3O1)O2 (stereo unspecified)	none (no result: KDM4E inh)
CCc1ccc(NC(=O)c2nn(-c3ccc(OC)cc3)c(=O)c3c2c2ccccc2n3C)cc1	none (no result: L3MBTL1 inh, KDM4E inh, PI5P4Ka inh, BAZ2B inh)
CCC(C)(C)NC(=O)CCn1c(-c2ccccc2)cc(C(C)=O)c1C	BAZ2B inh 50µM (no result: L3MBTL1 inh)
CN(CC(=O)NC(=O)NC1CCCCC1)CC(=O)Nc1ccc(Cl)cc1	none (no result: KDM4E inh)
Brc1ccc2[nH]c3c(c2c1)CCC3	JMJD2A Tudor inconclusive, BAZ2B inh 50µM
O=C(COc1ccc2ccccc2c1)NN1C(=O)c2ccccc2C1=O	JMJD2A Tudor 89µM
Cc1cc(NC(=O)N2CC=C(c3c[nH]c4ccccc34)CC2)ccc1Br	JMJD2A Tudor inconclusive (no result: L3MBTL1 inh, KDM4E inh, PI5P4Ka inh)
CN(C)c1ccc(/C=N/c2cc(-c3ccccc3)nn2-c2ccccc2)cc1	JMJD2A Tudor inconclusive, BAZ2B inh 10µM (no result: L3MBTL1 inh, PI5P4Ka inh)
CCOc1ccc(OCC)c(NS(=O)(=O)c2ccc(-c3coc(C)n3)cc2)c1	none (no result: L3MBTL1 inh, KDM4E inh, PI5P4Ka inh)
CCOc1cc(-c2cc(-c3ccc(C)o3)nc(N)c2C#N)ccc1O	KDM4E inh inconclusive, PI5P4Ka inh -55 (no result: L3MBTL1 inh)
CCC(=O)N1CCCc2cc(S(=O)(=O)N3CCC(C(=O)Nc4ccc(C#N)cc4)CC3)ccc21	none (no result: L3MBTL1 inh, KDM4E inh, PI5P4Ka inh)
ON(CCc1ccccn1)CCc1ccccn1	JMJD2A Tudor 14µM (no result: L3MBTL1 inh, KDM4E inh, BAZ2B inh)
